# High-throughput results deposited in PubChem BioAssay by National Center for Advancing Translational Sciences (NCATS).
# An excerpt weighted towards active compounds, which were near 14% of everything screened.
# HCMV inh = inhibitors of human cytomegalovirus; HFF cells, HCMV-luciferase reporter, 72 h; active compounds read low; activity change, negative = inhibition, % at 57.5 µM; 410,000 compounds, 4.5% hits; AID 1259415; in the data active = activity change below about -60%; inconclusive = no clear call, values can overlap the other calls; inactive = above about -39%
#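 HFF cells seeded 16 h at 37C, treated with compounds, infected with luciferase-reporter HCMV at MOI 1 PFU/cell; luciferase read at 72 h post infection, normalized to buffer-only and Salinomycin controls.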
# Marburg entry inh = Marburg virus entry inhibition | Potency, µM (series often up to 37.8 µM), for the others: at the highest dose activity change, negative = inhibition, usual class: inhibitors | 300,000 compounds, 1.8% hits | Marburg virus pseudotyped entry inhibition, cell reporter | AID 540276; calls by dose curve; tested in HEK293 cells; also: potency is read from the fitted curve at half-maximal effect
# LASV entry inh = inhibitors of Lassa virus binding or cell entry; Lassa virus pseudotype entry inhibition, cell reporter; Potency, µM (highest dose often 37.9 µM), for the others: at the highest dose activity change, negative = inhibition, actives largely listed as inhibitors; 300,000 compounds, 1.2% hits; calls by dose curve; tested in HEK293 cells; also: potency is read from the fitted curve at half-maximal effect; nearly all actives have a fitted effect of over 50% in size
# Pf growth 48h = inhibits P. falciparum growth in the first generation, 48 h; Potency, µM (series often up to 28.7 µM), without a hit: top-dose activity change, negative = inhibition, usual class: inhibitors; 310,000 compounds, 5.9% hits; P. falciparum luciferase growth in erythrocytes, 48 h; also: potency is read from the fitted curve at half-maximal effect
#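 Erythrocytes infected with P. falciparum carrying an integrated firefly luciferase reporter (2% hematocrit, 0.1% parasitemia final) were exposed to compounds in RPMI 1640 with 0.5% Albumax at 37 C, 5% CO2. Growth inhibition was scored as reduced luminescence.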
# Pf growth 96h = inhibits malaria parasite growth, 96 h; 320,000 compounds, 6.9% hits; P. falciparum luciferase reporter growth, 96 h; Potency, µM (top dose mostly 28.7 µM), inactives show top-dose activity change, negative = inhibition, most hits filed as inhibitors; also: potency is read from the fitted curve at half-maximal effect
#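 96 h incubation, 37 C, 5% CO2, of luciferase-reporter P. falciparum-infected RBCs (2% hematocrit, 0.05% parasitemia final) with test compounds; endpoint luminescence.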
# HCV inhibitor = HCV inhibition; AID 651820; 340,000 compounds, 3.4% hits; Huh7.5.1 HCVcc-Cre infection, luciferase reporter, 44 h; Potency, µM (top dose mostly 41.8 µM), for inactives: at the highest dose activity change, negative = inhibition, most hits filed as inhibitors; also: potency is read from the fitted curve at half-maximal effect
#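 Reporter virus HCVcc-Cre (~0.5 moi) infects cells exposed to compound; seeding density 1,000 cells/well with 4 h settling beforehand. Luminescence, 15 sec read, taken 44 h post-infection following a 15 min RT substrate incubation.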
# An asterisk follows results filed as active; u = inconclusive; x = not tested or not shown; ! = not active in a repeat; [ ] = another dose, or the depositor's remark. Unless noted, calls follow the shape of the dose curve; as a rule, active = well fitted inhibition curve with a large enough effect; inconclusive = small, poorly fitted or top-dose-only effect, or another doubt; inactive = no such curve, though single readings can be large or run the other way. % is scaled to controls: 0 for no effect and ±100 for the full control effect.
SMILES,HCMV inh,Marburg entry inh,LASV entry inh,Pf growth 48h,Pf growth 96h,HCV inhibitor
Cc1ccc(C)c2[nH]c(=O)c(C(c3nnnn3Cc3ccccc3)N3CCc4ccccc4C3)cc12 (stereo not drawn),37.3,u,-18.3%,10.4µM*,x,u
CCOc1cc(CNCCCN2CCOCC2)cc(Br)c1OCC(=O)Nc1cccc(C(F)(F)F)c1,-17.5,-9.6%,x,1.17µM*,0.657µM*,u
CCCc1nn2c(=O)cc(COC(=O)c3cccs3)nc2s1,16.6,x,13.2%[46.1 µM],x,x,x
O=C(O)c1cccc(Br)c1,6.5,x,x,x,x,0.794µM*
CCCCc1cc(=O)oc2cc(C)cc(OC(C)C(=O)NCC3CCC(C(=O)O)CC3)c12 (stereo not drawn),6.9,x,x,u,9.28µM*,u
O=C(CSc1oc(-c2ccco2)nc1S(=O)(=O)c1ccc(Br)cc1)c1ccc(Cl)cc1,-20.1,-15.8%[46.1 µM],u,x,x,x
COc1ccccc1CC1(C)NC(=O)N(CC(=O)N2CC(C)OC(C)C2)C1=O (stereo not drawn),47.9,21.2%[46.1 µM],0.6%,6.3%,0.522µM*,17.3%
Cn1c(SCCCC(=O)c2ccc(Br)cc2)nnc1-c1ccncc1,-35.9,u,u,x,8.28µM*,u
CCOc1cc(NC(=S)NCCCN(C)C)c(OCC)cc1NC(=O)c1cccs1,-64.1*,u,1.5%,u,-13.6%,u
Cc1ccc(S(=O)(=O)C(CNC(=O)C(=O)NCc2ccc(Cl)cc2)c2cccs2)cc1 (stereo not drawn),-21.6,x,-14.7%[46.1 µM],x,x,x
COc1ccc(N(CC(=O)Nc2ccc(OC)cc2OC)S(=O)(=O)c2ccccc2)cc1,-64.6*,u,u,u,u,u
Cc1nc(-c2ccc(F)cc2)c(CC(=O)N(C)CC(=O)Nc2cccc(F)c2)s1,-26.2,x,x,x,x,x
COc1cccc(CNC(=O)C2CCN(C(=O)c3sccc3-n3cccc3)CC2)c1,-20.9,-16.8%[46.1 µM],x,x,x,x
CCN(CC(=O)NCc1cccs1)S(=O)(=O)c1ccc(F)c(F)c1F,-33.4,2.7%,0.7%,-6.3%,u,u
CCCc1nc2cc(C)c(Br)c(C)n2c1Cc1ccccc1OC,-24.4,x,x,x,x,x
COc1ccc(S(=O)(=O)NCCc2sc(-c3cccc(C)c3)nc2C)cc1,-5.5,x,-18.5%[46.1 µM],x,x,x
CCN(c1ccccc1)S(=O)(=O)c1ccc(OC)c(OC)c1,-17.3,-14.8%,1.3%,x,10.4%,14.5%
CCn1c(C(=O)NCc2cc(Br)ccc2OC)cc2oc3ccccc3c21,u,2.82µM*,x,x,x,x
Cc1ccc(CNC(=O)c2c[nH]c3ccc(S(=O)(=O)N4CCOCC4)cc3c2=O)cc1,-12.1,x,u,x,x,x
O=CCCCC=O,x,x,x,15.1µM*,12µM*,x
COc1ccc(-c2nn(-c3ccccc3)cc2C2NC(=O)NC(C)=C2C(=O)OC(C)C)cc1Cl (stereo not drawn),-3.4,16.9%[46.1 µM],u,x,x,x
CCOc1cc(NS(=O)(=O)c2ccc(NC(C)=O)cc2)c(OCC)cc1NC(=O)c1cccs1,-79.4*,2.1%,-11.9%,-4.0%,4.6%,3.1%
Cc1cc(C(=O)N/N=C/c2cccs2)n[nH]1,92.2,20.7%[46.1 µM],u,127.8%,423.4%,7.9%
CSc1nc(N)nc2c1ncn2CC(=O)Nc1ccc(C)c(C)c1,-29.7,x,x,x,x,3.55µM*
CC(CCc1ccccc1)NC(=O)COC(=O)c1ccc(NC(=O)CC#N)cc1 (stereo not drawn),13.1,x,x,11.7µM*,u,-6.2%
SMILES,HCMV inh,Marburg entry inh,LASV entry inh,Pf growth 48h,Pf growth 96h,HCV inhibitor
COc1cc(C(NC(=O)C(F)(F)F)c2cc3ccccc3o2)cc(OC)c1OC (stereo not drawn),x,4.6%[14.2 µM],u,x,x,x
CC1(C)CC(=O)C(N=Nc2cc(C(F)(F)F)ccc2Cl)=C(O)C1,-62.5*,x,x,7.4%,4.3%,-19.2%
COc1ccc2oc(C(=O)c3ccccc3)c(N)c2c1,119.6,u,u,129.6%,63.3%,-8.1%
COC(=O)NCCOC(=O)N(O)c1ccc(Br)cc1,2.4,5.0%,-2.7%,9.28µM*,u,3.2%
COc1ccc(NC(=O)CCc2c(C)nc3nc(CNC(=O)OC(C)(C)C)nn3c2C)cc1OC,0.7,-8.0%[46.1 µM],0.4%[46.1 µM],x,x,x
CC1Sc2ccc(S(=O)(=O)NCc3ccccc3)cc2NC1=O (stereo not drawn),-7.0,x,x,-1.8%,13.1µM*,-3.7%
CN(C)CCN1CCN(C2CN(Cc3ccc([N+](=O)[O-])cc3)S(=O)(=O)C2)CC1 (stereo not drawn),-2.0,x,x,x,x,x
Cc1cc(C)n(-c2ccc(C(=O)OCC(=O)Nc3cc(Cl)ccc3[N+](=O)[O-])cc2)n1,113.0,u,-6.0%,-1.3%,34.7%,16.6%
CC(C)(C)C1CCC(OC(=O)c2cncc(Br)c2)CC1 (stereo not drawn),-20.0,11.7%[46.1 µM],0.8%[46.1 µM],63.1%,36.4%,12.6%
COc1ccc(NS(=O)(=O)c2cc(C)ccc2NC(=O)c2cc(C)oc2C)cc1,4.5,u,u,u,1.0%,12.6µM*!
COc1ccc(C(C)=O)cc1COC(=O)c1ccc(N)c([N+](=O)[O-])c1,18.4,u,10.8%,-13.8%,u,11.2µM*
CCC1CCCCN1CCCNC(=O)CN1C(=O)CSc2ccc(S(=O)(=O)N3CCC(C)CC3)cc21 (stereo not drawn),0.0,x,2.4%[46.1 µM],0.0%,24.6%,-2.6%
Cc1ccccc1-c1nc(-c2ccc(NC(=O)c3cccs3)cc2)no1,14.2,u,2.9%,u,23.4%,14.1µM*
COc1ccc(C(=O)N2CCCC(Nc3ccc(C)c(C)c3)C2)cc1 (stereo not drawn),-29.8,x,x,10.4%,-5.9%,-2.7%
COc1ccc(S(=O)(=O)N2CCCOC2CNC(=O)C(=O)NCc2ccncc2)cc1 (stereo not drawn),-16.7,16.6%,0.2%,-4.7%,-0.6%,x
CCN(CC)S(=O)(=O)c1cccc(C(=O)Nc2ccccc2C(=O)Nc2ccc(Cl)cc2)c1,6.8,x,u,x,x,x
Cc1ccc(NC(=O)CCc2c[nH]c3ccccc23)nc1,-73.6*,u,u,u,u,u
CCc1ccc2[nH]c3nc(N/N=C/c4ccc(O)cc4O)nnc3c2c1,-75.6*,3.55µM*,u,8.28µM*,10.1%,u
N#CCC(=O)Nc1ccc(C(=O)NCCc2c[nH]c3ccccc23)cc1,15.7,-8.0%[46.1 µM],3.3%[46.1 µM],13.1µM*,7.38µM*,-28.1%
Cc1cccc(NC(=O)CSc2nc(N)c(NC(=O)c3ccccc3F)c(=O)[nH]2)c1,-3.5,-0.2%,u,33.3%,u,3.5%
CC(=O)Nc1ccc(C(C)=NNC(=O)C2CCCC2)cc1,9.0,x,x,x,x,x
Cc1cc(C)c2ccc3c(C)c(C)nc3c2[nH]1,u,-33.3%[46.1 µM],u,3.7µM*,-53.9%,u
